This is a sample that favours compounds with a hit; in the whole collection about 17% have one here.
TGFb inhibitor: qHTS for Inhibitors of TGF-b; 1.2% of 410,000 active; HepG2 CAGA-GFP TGF-b/SMAD3 reporter, GFP fluorescence, 18 h; TGF-beta stimulated, 500 pg/mL final; AID 588855, 2011; Potency, µM (doses to about 46.1 µM), for the others: top-dose activity, negative = inhibition, actives largely listed as inhibitors; note: % is set by controls: 0 for no effect and ±100 for the full control effect; nearly all actives have a fitted effect of over 65% in size
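Smad-responsive CAGA-GFP expression was quantified in HEPG2 cells exposed to compounds and 500 pg/mL final TGF-beta for 18 h at 37 degrees C; unstimulated wells defined full inhibition.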
DT40 TDP1 no CPT: qHTS for Inhibitors of human tyrosyl-DNA phosphodiesterase 1 (TDP1): qHTS in cells in absence of CPT | DT40 Tdp1-/- hTDP1 cells, no CPT, ATP luminescence, 48 h | Potency, µM (highest dose often 46.2 µM), for the others: at the highest dose activity change, negative = growth inhibition, most hits filed as inhibitors | 15% of 420,000 active | AID 686978, 2013; note: % is set by controls: 0 for no effect and ±100 for the full control effect; nearly all actives have a fitted effect of over 55% in size
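Chicken DT40 Tdp1-/- cells complemented with human TDP1, screened without camptothecin (DMSO vehicle only), 400 cells/well. Compounds pin-transferred, cells incubated at 37 °C for at least 48 hr. Growth read as ATP-dependent luminescence (CellTiter-Glo, 30 min at RT).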
DT40 TDP1 CPT: qHTS for Inhibitors of human tyrosyl-DNA phosphodiesterase 1 (TDP1): qHTS in cells in presence of CPT; Potency, µM (series often up to 46.2 µM), for inactives: at the top dose activity change, negative = growth inhibition, usual class: inhibitors; chicken DT40 Tdp1-/-;hTDP1 cells + 20 nM CPT, ATP luminescence, 48 h; AID 686979, 2013; 12% of 420,000 active; note: % is set by controls: 0 for no effect and ±100 for the full control effect; nearly all actives have a fitted effect of over 55% in size
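Chicken DT40 Tdp1-/- cells complemented with human TDP1, 400 cells/well, exposed to compounds plus 20 nM camptothecin for at least 48 h at 37 C; viability read as ATP content by CellTiter-Glo luminescence.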
ATXN2 expr inh: Primary qHTS for Inhibitors of ATXN expression; 0.72% of 360,000 active; Potency, µM (titrated, usually from 57 µM), without a hit: top-dose activity change, negative = inhibition, most hits filed as inhibitors; HEK-293 ATXN2-luciferase reporter, luminescence, 24 h; note: % is set by controls: 0 for no effect and ±100 for the full control effect; nearly all actives have a fitted effect of over 55% in size
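qHTS (up to 57 uM final) was run with 24 h compound exposure of reporter cells at 37 °C. Each well was multiplexed: SteadyGlo luminescence measured ATXN2-luciferase expression after a fluorogenic Gly-Phe-AFC viability readout (25 uM final).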
HepG2 tox: qHTS for Inhibitors of TGF-b: Cytotox Counterscreen; HepG2 CAGA-GFP viability, ATP luminescence, 18 h; Potency, µM (top dose mostly 46.1 µM), inactives show at the highest dose activity change, negative = cytotoxicity, hits mostly cytotoxic; 0.76% of 410,000 active; AID 588856, 2011
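CellTiter-Glo luminescence gave cytotoxicity after 18 hours at 37 degrees C. The cells were HepG2 CAGA-GFP in 1% FBS DMEM, stimulated with 500 pg/mL TGF-beta after compound addition. %Activity was normalised to no-cell wells (complete cell-killing) and DMSO (no toxicity), and curves were fitted and classified.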
S2 tox: Viability Counterscreen for Primary qHTS for Inhibitors of ATXN expression | S2 cells (HEK-293 line with an ATXN2-luciferase reporter) viability, CellTiter-Fluor protease fluorescence, 24 h | Potency, µM (titrated, usually from 56.7 µM), usual class: cytotoxic | 0.49% of 400,000 active | AID 651635, 2014; note: nearly all actives have a fitted effect of over 40% in size
An asterisk follows results filed as active; i = inactive; ? = inconclusive; · = not tested or not shown; [ ] = another dose, or the depositor's remark. Calls come from the whole dose curve; as a rule, active = well fitted curve in the direction sought with a large enough effect; inconclusive = small, poorly fitted or top-dose-only effect, or another doubt; inactive = no such curve, though single readings can be large; an effect the other way counts as inactive or inconclusive. Potency is the fitted concentration of half-maximal effect.

SMILES	TGFb inhibitor	DT40 TDP1 no CPT	DT40 TDP1 CPT	ATXN2 expr inh	HepG2 tox	S2 tox
O=C(Nc1cccc2cccnc12)c1ccc(Br)cc1	-4%	·	·	·	-27%	·
COC1=C(Br)C(=O)c2nc(C)ccc2C1=O	?	0.58µM*	0.65µM*	·	-43%	?
O=c1ccc(-c2ccc([N+](=O)[O-])cc2)nn1-c1ccccc1	-13%	-8%	-3%	-26%[11.3 µM]	-2%	i
COc1ccc(CNC(=O)c2ccc(CNS(=O)(=O)c3ccc(OC)cc3)cc2)cc1	1%	-3%	-8%	16%	-9%	i
COc1cc(C2NC(=O)c3c(sc4c3CCN(C)C4)N2)cc(Br)c1OC(=O)c1ccc(C)cc1 (stereo not given)	4%	?	?	-2%	-39%	i
CC1CN(C(=O)CCC(=O)N2CCN(c3cccc(C(F)(F)F)c3)CC2)c2ccccc2O1 (stereo not given)	?	21µM*	18µM*	?	-52%	i
CC(=NCCc1c(C)[nH]c2ccc(OCc3ccccc3)cc12)C1=C(O)CC(c2ccccc2)CC1=O (stereo not given)	12%	?	?	-16%	4%	i
O=C(NCCCN1CCN(c2ccccc2F)CC1)c1ccc2nc(CCc3ccccc3)oc2c1	?	15µM*	21µM*	·	11µM*	·
COc1ccc(N2CCN(C(CNC(=O)C(=O)NCc3ccc(C)cc3)c3cccnc3)CC2)cc1 (stereo not given)	8%	7.3µM*	8.2µM*	-21%	-4%	i
CCCCCCCNC(=O)C1(CC2CC(c3ccccc3)=NO2)CCNCC1 (stereo not given)	?	16µM*	?	?	-93%	?
Cc1cccn2c(=O)c(C(=O)NC(C)c3ccccc3)c(O)nc12 (stereo not given)	-4%	?	18µM*	-19%	-31%	?
NC(=S)n1[nH]c(-c2ccc([N+](=O)[O-])cc2)c(N=Nc2ccc(Cl)cc2)c1=O	2.5µM*	?	?	?	2.5µM*	i
FC(F)(F)C(F)(F)C(F)(F)C(F)(F)C(F)(F)F	·	-9%	-7%	·	·	·
CCc1ccc(S(=O)(=O)NCc2ccc3c(c2)CCN3C(=O)c2ccc(C)cc2)cc1	-47%	8.2µM*	7.3µM*	·	-21%	·
CCOc1ccccc1NC(=O)N1CCc2c(sc3c2CCCC3)C1c1ccccc1 (stereo not given)	?	23µM*	?	-21%	-35%	i
COc1cccc(/C=N/NC(=O)c2cnccn2)c1O	?	?	?	-19%	-45%	?
CN1C(=O)c2ccccc2Sc2ccc(NC(=O)c3ccc(C#N)cc3)cc21	-7%	?	?	-10%	-21%	?
COc1cccc(NC(=O)c2ccc(NC(=O)C3CC(=O)OC34CCCCC4)cc2)c1 (stereo not given)	2%	?	18µM*	0%	-1%	i
NC(=O)CC(NC(=O)c1cccc(Br)c1)c1ccc(N2CCCCCC2)c([N+](=O)[O-])c1 (stereo not given)	-13%	6.5µM*	5.8µM*	-9%	-17%	i
Cc1oc(-c2cc(F)ccc2F)nc1CN1CCN(c2cnccn2)CC1	16%	-26%	-12%	-7%	-9%	i
CCOc1ccc(/C=N/NC(=O)c2nnn(-c3nonc3N)c2-c2ccc(OCC)cc2)cc1	5%	4%	4%	-21%	-12%	i
CCOC(=O)C1CCCN(C(=O)c2cccc(NC(=O)C(CC)CC)c2)C1 (stereo not given)	-10%	-20%	10%	-4%	-3%	i
CCOc1ccc(-c2nnc(SCC(=O)c3ccc(F)cc3)n2-c2ccccc2)cc1	-6%	?	13µM*	·	-33%	·
Cc1ccc(S(=O)(=O)N2C[C@H]3C(=O)C[C@@H](c4ccccc4)N(S(=O)(=O)c4ccc(C)cc4)[C@H]3C[C@H]2c2ccc(Cl)cc2)cc1	-23%	-23%	-1%	-1%	-35%	i
O=C(NC1CCS(=O)(=O)C1)c1cccc(Cl)c1 (stereo not given)	-6%	-3%	3%	4%	8%	i
SMILES	TGFb inhibitor	DT40 TDP1 no CPT	DT40 TDP1 CPT	ATXN2 expr inh	HepG2 tox	S2 tox
CC1(C(=O)NCc2ccccc2)CSCC(=O)N1C1CC1 (stereo not given)	·	7%	-3%	·	·	·
O=C(COc1ccccc1)N/N=C/c1ccc(O[C@@H]2O[C@H](CO)[C@@H](O)[C@H](O)[C@H]2O)cc1	0%	7%	-4%	1%	14%	?
CC(C)(C)C(=O)Nc1cccc(-c2ncon2)c1	15%	-9%	0%	·	5%	i
Cc1ccc(NC(=O)NC2CCCCCCC2)cc1C	2%	-6%	?	13%	-11%	i
O=C(/C=C/c1cn(CC(O)CN2CCCCCC2)c2ccccc12)c1ccccc1 (stereo not given)	?	23µM*	?	?	-91%	·
CCCC1C(=O)N(c2ccccc2)C1c1ccccc1 (stereo not given)	-5%	-16%	1%	-6%	-4%	i
COc1cccc(CN2CCN(C(=O)c3ccc(-c4ccccc4)cc3)CC2)c1OC	-12%	-3%	?	-13%	-19%	i
CCN(CC)c1ccc(-c2sc(Nc3ccccc3)n[n+]2-c2ccc(F)cc2)cc1	?	26µM*	?	-18%	-59%	?
CC1Cc2cc(S(=O)(=O)NCCc3ccccc3)ccc2N1C(=O)C1CC1 (stereo not given)	-15%	15µM*	15µM*	-15%	-42%	i
O=C(Cn1cc([N+](=O)[O-])nc1[N+](=O)[O-])N1CCN(c2ccccc2)CC1	?	?	16µM*	-6%	-108%	i
COc1cc(-c2nnc(SCC(=O)Oc3ccccc3Cl)o2)cc(OC)c1OC	51%	-4%	-4%	·	2%	·

From PubChem BioAssay
